The record followed here is PubChem BioAssay (NCI).

The structures appear in SMILES notation. Compounds without any hit were thinned out: in the full panel of roughly 83,000, 20% have a hit.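 Testing used 96-well plates and a 48-hour single-concentration exposure. Example: -40 means 40% of the starting cells died.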 Values without a mark were called inactive. Calls of active or inactive are those of the source. How the source made its calls: active means growth percent below 10; inactive means the rest.

Holding throughout (test): NCI-60 one-dose screen, 48 h (100 = growth as untreated, 0 = no growth, -100 = all killed)
One assay has as its system NCI-H23 lung. The settings on record: 10 µM unless noted.
A further assay has as its system NCI-H226 lung. The settings on record: 10 µM unless noted.
Another assay relates to NCI-H322M lung. The settings on record: 10 µM unless noted.
The next assay deals with NCI-H460 lung. The settings on record: 10 µM unless noted.
A further assay deals with HOP-92 NSCLC. The settings on record: 10 µM.
A further assay has as its system A549/ATCC NSCLC. The settings on record: 10 µM unless noted.
The subject of another assay is 786-0 renal. The settings on record: 10 µM unless noted.
The next assay concerns COLO 205 colon. To be noted: 10 µM unless noted.
The subject of a further assay is DU-145 prostate. To be noted: 10 µM unless noted.
For the next assay, the system named is K-562 leukemia. To be noted: 10 µM unless noted.
For the next assay, the system named is MALME-3M melanoma. The settings on record: 10 µM unless noted.
In a further assay the test system is MDA-MB-231 breast. The settings on record: 10 µM unless noted.
In the next assay the test system is RXF 393 renal. To be noted: 10 µM unless noted.
The subject of the next assay is SF-268 CNS. The settings on record: 10 µM unless noted.
Another assay has as its system SF-295 CNS. The settings on record: 10 µM unless noted.
The next assay concerns SF-539 CNS. To be noted: 10 µM unless noted.
The test system of another assay is UACC-257 melanoma. The settings on record: 10 µM unless noted.
The subject of a further assay is M14 melanoma. To be noted: 10 µM unless noted.
Another assay relates to NCI-H522 lung. The settings on record: 10 µM.

Turning to `COc1cc(N2C(=O)C=CC2=O)ccc1N1C(=O)C=CC1=O`, the growth in the assay with NCI-H23 lung was 105%; in the assay with NCI-H226 lung it was 105%; in the assay on NCI-H322M lung, 116%; in the assay on NCI-H460 lung, 104%; in the assay on HOP-92 NSCLC it was 93.1%; in the assay on A549/ATCC NSCLC, 103%. The growth in the assay with 786-0 renal was 107%; with COLO 205 colon it was 53%; in the assay with DU-145 prostate, 114%; with K-562 leukemia, 64.5%; with MALME-3M melanoma, 97.3%; in the assay on MDA-MB-231 breast, 116%. Also, the growth in the assay with RXF 393 renal was 110%; in the assay on SF-268 CNS it was 105%; with SF-295 CNS it was 99.9%; in the assay with SF-539 CNS, 101%; with UACC-257 melanoma it was 104%; with M14 melanoma, 103%.
Turning to `CCN(CC)CCCC(C)Nc1c(C)cnc2cc(Cl)c(C)cc12` (centres undefined), the growth in the assay on NCI-H23 lung is 91.9%; in the assay with NCI-H226 lung, 96.2%; in the assay on NCI-H322M lung it was 87.6%; in the assay with NCI-H460 lung, 90.2%; in the assay with HOP-92 NSCLC, 70.4%; in the assay on A549/ATCC NSCLC it was 103%. Besides, the growth with 786-0 renal was 64.7%; in the assay with COLO 205 colon, 72.2%; in the assay with DU-145 prostate, 91.7%; in the assay on K-562 leukemia it was 3.57% (active); with MALME-3M melanoma, 110%; with MDA-MB-231 breast, 73.5%. For the same compound, the growth in the assay with RXF 393 renal was 69.3%; in the assay with SF-268 CNS, 87.6%; with SF-295 CNS, 84.8%; in the assay on SF-539 CNS, 72.3%; in the assay with UACC-257 melanoma, 112%; in the assay with M14 melanoma it was 7.11% (active).
Take `Clc1ccc(N/N=C(/c2ccccc2)c2ccccn2)nc1`: the growth in the assay with NCI-H23 lung is 29.7%; with NCI-H226 lung it was 27.1%; with NCI-H322M lung, 39.8%; with HOP-92 NSCLC it was 51%; in the assay with NCI-H522 lung it was 60.8%; in the assay on A549/ATCC NSCLC, 32%. The growth is 37.6% with 786-0 renal; 25% in the assay on COLO 205 colon; 42% with DU-145 prostate; 15.5% in the assay on K-562 leukemia; 50.5% in the assay on MALME-3M melanoma; 30.7% in the assay with MDA-MB-231 breast. In addition, the growth with RXF 393 renal is 74.6%; with SF-268 CNS it was 37.8%; with SF-295 CNS, 41.2%; with SF-539 CNS it was 41.3%; in the assay with UACC-257 melanoma, 13.4%; in the assay with M14 melanoma, 28.9%.
Take `CCCCCc1ccnc(CC(=O)c2ccc(OC)cc2)c1`: the growth with NCI-H23 lung was 93.8%; in the assay with NCI-H226 lung, 88.6%; in the assay with NCI-H322M lung, 104%; in the assay with NCI-H460 lung, 95.2%; with HOP-92 NSCLC, 69.5%; with 786-0 renal it was 98.9%. Further, the growth in the assay with COLO 205 colon is 87.3%; in the assay with DU-145 prostate it was 105%; in the assay on K-562 leukemia it was 68.1%; in the assay with MALME-3M melanoma, 90.3%; with MDA-MB-231 breast, 98%; in the assay with RXF 393 renal, 106%. The growth with SF-268 CNS is 98.7%; with SF-295 CNS, 97.4%; with SF-539 CNS it was 97.2%; with UACC-257 melanoma, 90.9%; in the assay with M14 melanoma, 99.2%.
On to `O=C(/C=C\c1ccccc1Cl)c1ccccc1`, for which the growth is 91.9% in the assay with NCI-H23 lung; 86.2% in the assay on NCI-H226 lung; 104% in the assay on NCI-H322M lung; 112% in the assay with HOP-92 NSCLC; 100% with NCI-H522 lung; 93.9% in the assay on 786-0 renal. In addition, the growth is 120% in the assay on COLO 205 colon; 101% in the assay with DU-145 prostate; 102% in the assay with K-562 leukemia; 98.9% with MALME-3M melanoma; 91.7% in the assay on MDA-MB-231 breast; 89.7% with RXF 393 renal. For the same compound, the growth in the assay on SF-268 CNS is 93.4%; in the assay on SF-295 CNS it was 75.2%; in the assay with SF-539 CNS, 103%; in the assay with UACC-257 melanoma, 119%; in the assay on M14 melanoma, 101%.
Regarding `O=S(=O)(Cc1cccc2c(CS(=O)(=O)c3ccc(Cl)cc3)cccc12)c1ccc(Cl)cc1`, the growth in the assay on NCI-H23 lung is 98%; with NCI-H226 lung, 107%; with NCI-H322M lung, 86.7%; with NCI-H460 lung, 72.4%; with HOP-92 NSCLC, 97.1%; with A549/ATCC NSCLC it was 84.3%. For the same compound, the growth in the assay with 786-0 renal is 119%; in the assay on COLO 205 colon it was 83%; with DU-145 prostate, 91.2%; with K-562 leukemia, 83.2%; with MDA-MB-231 breast it was 97.3%; in the assay on RXF 393 renal it was 109%. The growth is 92.5% in the assay with SF-268 CNS, 94.3% with SF-539 CNS, 107% in the assay with UACC-257 melanoma and 102% in the assay on M14 melanoma.
Take `CCOC(=O)c1c(C)oc2ncnc(Nc3ccc(NC(=O)Nc4cccc(Cl)c4)cc3)c12`: the growth was 64.1% with NCI-H23 lung; 54.8% in the assay with NCI-H226 lung; 83.6% in the assay with NCI-H322M lung; 67.2% in the assay with NCI-H460 lung; 50.7% with HOP-92 NSCLC; 32.3% with A549/ATCC NSCLC. Further, the growth with 786-0 renal is 79.1%; with DU-145 prostate it was 70.8%; in the assay on K-562 leukemia, 67.7%; in the assay with MALME-3M melanoma it was 81.4%; in the assay with MDA-MB-231 breast, -18.7% (active); with RXF 393 renal, 63.6%. Further, the growth was 86.4% with SF-268 CNS; 79.6% in the assay on SF-295 CNS; 16.6% in the assay with SF-539 CNS; 84% in the assay with UACC-257 melanoma; 48.6% in the assay with M14 melanoma.
Consider `COC(=O)c1ccc2[nH]c(O)c(C(=Nc3ccc(N(C)C(=O)CN4CCN(C)CC4)cc3)c3ccc(CCO)cc3)c2c1`, for which the growth is 57.1% in the assay on NCI-H23 lung; 57% in the assay with NCI-H226 lung; 66.5% with NCI-H322M lung; 74.6% with NCI-H460 lung; 66.6% in the assay on HOP-92 NSCLC; 95.4% in the assay on A549/ATCC NSCLC. The growth in the assay with 786-0 renal was 44.2%; with COLO 205 colon, 18.1%; in the assay on DU-145 prostate, 80.4%; in the assay on K-562 leukemia, 8.34% (active); in the assay with MALME-3M melanoma it was 19%; in the assay with MDA-MB-231 breast, 31.2%. Moreover, the growth in the assay with RXF 393 renal was 30%; with SF-268 CNS, 29.6%; in the assay with SF-295 CNS it was 93.2%; in the assay with SF-539 CNS, 28%; in the assay with UACC-257 melanoma, 77.6%; in the assay on M14 melanoma it was 57.3%.
On to `CC(C)OC(=O)[C@H](C)N[P@@](=O)(OC[C@@]1(C)O[C@@H](n2cc(F)c(N)nc2=O)C[C@@H]1O[P@](=O)(N[C@@H](C)C(=O)OC(C)C)Oc1ccccc1)Oc1ccccc1`, for which the growth with NCI-H23 lung was 94.4%; in the assay on NCI-H226 lung, 96.4%; in the assay on NCI-H322M lung, 102%; in the assay on HOP-92 NSCLC, 85.1%; in the assay on NCI-H522 lung it was 85.6%; in the assay with A549/ATCC NSCLC, 92.2%. Also, the growth is 104% in the assay on 786-0 renal; 103% with DU-145 prostate; 91.1% in the assay on MALME-3M melanoma; 119% in the assay on MDA-MB-231 breast; 54% with SF-268 CNS; 103% in the assay on SF-295 CNS. Further, the results for the growth with SF-539 CNS, in the assay on UACC-257 melanoma and with M14 melanoma were 63.3%, 92.6% and 91.6%, respectively.
